Whole data set: some 1,100 compounds, median “Renilla luciferase signal (cell health) relative to plate median” near 0.97, cut for the highest 2% near 1.6. For the sample, the highest values were picked, then their nearest neighbours and some compounds at random.
System: HEK293T (UBE3A T485A transfected, BAR Wnt reporter)
Experiment: Renilla luciferase signal (cell health) relative to plate median (fold (linear ratio)); higher = higher Renilla signal
Conditions: 24 h
How it was run: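 Chemicals at 0.01–100 uM were left on transfected HEK293T cells for 24 h, after a four-hour wait following transfection. The cells held a BAR firefly luciferase Wnt reporter, TK-Renilla and an expression plasmid. Wnt activity, as the firefly/Renilla ratio from a Dual-Glo luciferase readout, and cell health, as raw Renilla, were median-centred within each plate. Results average four biological replicates.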

Structure (SMILES) | Renilla luciferase signal (concentration: 0.01 uM) | Renilla luciferase signal (concentration: 0.1 uM) | Renilla luciferase signal (concentration: 1 uM) | Renilla luciferase signal (concentration: 10 uM) | Renilla luciferase signal (concentration: 100 uM)
[N-]=[N+]=[N-].[Na+] [Sodium Azide] | 1.38 |  | 1.01 | 1.05 | 
ClC(Cl)(Cl)c1ccccc1 [Benzotrichloride] |  | 0.82 | 0.9 | 0.872 | 1.04
Cc1ccc(/N=C/N(C)/C=N/c2ccc(C)cc2C)c(C)c1 [Amitraz] | 1.29 | 1.17 | 1.06 | 1.21 | 0.0374
CCCCCCCCc1ccc(O)cc1 [4-Octylphenol] |  | 1.09 | 1.1 | 1.3 | 0.803
C[N+]1(C)CCCCC1.[Cl-] [Mepiquat chloride] | 1.1 | 1.08 | 1.06 | 1.02 | 1.31
ClC(Cl)c1ccccc1 [Benzal chloride] |  | 1.11 | 0.929 | 1.12 | 1.15
CC(Oc1ccc(Cl)cc1Cl)C(=O)O (stereo not drawn) [Dichlorprop] | 0.843 | 0.959 | 0.959 | 1.04 | 1.6
CO/N=C(/C1=NOCCO1)c1ccccc1Oc1ncnc(Oc2ccccc2Cl)c1F [Fluoxastrobin] | 0.875 | 0.941 | 1.05 | 0.383 | 1.63
CN=C=S [Methyl isothiocyanate] | 0.842 | 0.902 | 0.962 | 1.06 | 1.71
CCCCOCN(C(=O)CCl)c1c(CC)cccc1CC [Butachlor] | 0.877 | 0.813 | 0.902 | 0.865 | 0.895
C1CC2OC2CC1C1CO1 (stereo not drawn) [4-Vinyl-1-cyclohexene dioxide] |  | 0.978 | 0.971 | 0.856 | 0.459
COc1nn(CSP(=S)(OC)OC)c(=O)s1 [Methidathion] | 0.805 | 0.65 | 0.845 | 0.715 | 0.562
O=C1c2ccccc2C(=O)N1SC(Cl)(Cl)Cl [Folpet] | 1.08 | 1.03 | 1.08 | 1.17 | 0.0353
CCOC1Oc2ccc(OS(C)(=O)=O)cc2C1(C)C (stereo not drawn) [Ethofumesate] | 0.946 | 1.07 | 0.964 | 0.843 | 1.01
[N-]=[N+]=[N-].[Na+] [Sodium azide] |  | 1.11 |  |  | 1.29
CO/C=C(/C(=O)OC)c1ccccc1COc1cccc(C(F)(F)F)n1 [Picoxystrobin] |  | 0.76 | 0.879 | 0.82 | 0.465
CN1C2CC(OC(=O)C(CO)c3ccccc3)CC1C1OC12 (stereo not drawn) [Scopolamine] | 0.78 | 0.722 | 0.931 | 0.834 | 1.62
Cc1cccc(N)c1N [2,3-Diaminotoluene] |  | 0.728 | 0.75 | 0.772 | 0.198
[OH][Sn]([c]1ccccc1)([c]1ccccc1)[c]1ccccc1 [Triphenyltin hydroxide] | 0.857 | 0.622 | 0.135 | 0.0103 | 0.0121
O=[N+]([O-])c1ccc(Oc2ccc(Cl)cc2Cl)cc1 [Nitrofen] |  | 1.06 | 1.17 | 1.05 | 1.69
CSC1=N[C@@](C)(c2ccccc2)C(=O)N1Nc1ccccc1 [Fenamidone] | 0.641 | 0.774 | 0.785 | 0.525 | 0.165
CCOP(=O)(OCC)Oc1cc(C)nc(C(C)C)n1 [Diazoxon] | 1.03 | 0.822 | 0.982 | 0.982 | 1.37

Structure (SMILES) | Renilla luciferase signal (concentration: 0.01 uM) | Renilla luciferase signal (concentration: 0.1 uM) | Renilla luciferase signal (concentration: 1 uM) | Renilla luciferase signal (concentration: 10 uM) | Renilla luciferase signal (concentration: 100 uM)
O=C(O)c1c(Cl)ccc2cc(Cl)cnc12 [Quinclorac] | 1.12 | 1.11 | 0.984 | 1.04 | 1.88
CCCCSP(=O)(SCCCC)SCCCC [Tribufos] | 1.14 | 0.609 | 0.976 | 0.82 | 0.728
COc1cc(OC)nc(Sc2cccc(Cl)c2C(=O)[O-])n1.[Na+] [Pyrithiobac-sodium] | 1.11 | 1.16 | 0.967 | 1.07 | 1.69
COC(=O)c1ccccc1N [Methyl 2-aminobenzoate] |  | 1.09 | 1.07 | 1.11 | 1.51
Cc1ccc(N)cc1 [4-Methylaniline] |  | 0.71 | 0.873 | 0.684 | 0.856
CCN(CC)c1nc(C)cc(OP(=S)(OC)OC)n1 [Pirimiphos-methyl] | 1.11 | 1.2 | 1 | 0.992 | 1.53
CC(Cc1ccc(OCC(=O)O)cc1)NCC(O)c1csc(C(F)(F)F)n1 (stereo not drawn) |  | 0.796 | 0.849 | 0.912 | 1.28
CC(C)Oc1cccc(NC(=O)c2ccccc2C(F)(F)F)c1 [Flutolanil] | 0.958 | 0.913 | 0.934 | 0.913 | 1.07
C#CCN1C(=O)COc2cc(F)c(N3C(=O)C4=C(CCCC4)C3=O)cc21 [Flumioxazin] | 1.13 | 1.14 | 0.954 | 1.11 | 0.949
O=C(O)c1nc(Cl)ccc1Cl [Clopyralid] | 0.962 | 0.828 | 0.985 | 1 | 1.8
CS(=O)(=O)c1ccc(C(=O)C2C(=O)CCCC2=O)c([N+](=O)[O-])c1 [Mesotrione] | 0.834 | 0.808 | 0.956 | 1.03 | 1.39
C[n+]1ccc(-c2cc[n+](C)cc2)cc1 [Paraquat] | 0.802 | 0.782 | 0.9 | 0.995 | 2.18
CCC1(c2ccccc2)C(=O)N=C([O-])NC1=O.[Na+] (stereo not drawn) [Phenobarbital sodium] |  | 0.831 | 0.817 | 0.777 | 0.914
CN(C)C(=O)Nc1ccc(Cl)cc1 [Monuron] |  | 1.07 | 1.08 | 1.08 | 0.972
C=CC(=O)OCCCCCC(C)C [Isooctyl acrylate] |  | 0.895 | 0.841 | 0.931 | 1.07
c1ccc(OP(Oc2ccccc2)Oc2ccccc2)cc1 [Triphenyl phosphite] |  | 1.06 | 1.18 | 1.24 | 1.16
O=C(Nc1ccccc1)c1ccccc1I [Benodanil] |  | 0.942 | 0.924 | 0.913 | 0.739
CCN(CC)c1ccccc1 [N,N-Diethylaniline] |  | 1.07 | 1.06 | 1.09 | 1.47
CCOP(=O)(OCC)Oc1nc(Cl)c(Cl)cc1Cl [Chlorpyrifos oxon] | 0.952 | 1.24 | 1.07 | 0.919 | 0.0737
Cc1nn(-c2cc(NS(C)(=O)=O)c(Cl)cc2Cl)c(=O)n1C(F)F [Sulfentrazone] | 1.01 | 1.05 | 0.889 | 1.04 | 1.21
CCC12COCN1COC2 [5-Ethyl-1-aza-3,7-dioxabicyclo[3.3.0]octane] |  | 0.93 | 1.08 | 1.1 | 1.35

— the supplement of paper PMC9254222
